Sampled rows, rich in hits. Any-hit rate of the full collection: about 2.9%.
DRD3 agonist – D3 dopamine receptor (human) agonism. AID 652048. max activation, %. D3R DiscoveRx beta-arrestin cells, luminescence, 90 min. hit rate 0.58% among 410,000. P35462; in the data active = max activation above about 30%; note: 0% is about no effect
Target sequence (P35462 whole entry, looked up): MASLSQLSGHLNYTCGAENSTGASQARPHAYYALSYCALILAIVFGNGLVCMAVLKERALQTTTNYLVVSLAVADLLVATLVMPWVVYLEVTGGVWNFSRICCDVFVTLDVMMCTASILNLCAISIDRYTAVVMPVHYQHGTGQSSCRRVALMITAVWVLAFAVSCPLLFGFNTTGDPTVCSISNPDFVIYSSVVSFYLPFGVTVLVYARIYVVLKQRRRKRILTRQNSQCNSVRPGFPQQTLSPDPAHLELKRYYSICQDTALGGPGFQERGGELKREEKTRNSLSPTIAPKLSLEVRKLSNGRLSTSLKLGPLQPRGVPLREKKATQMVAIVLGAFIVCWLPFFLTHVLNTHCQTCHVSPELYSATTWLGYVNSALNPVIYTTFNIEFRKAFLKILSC
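Agonist-mode cell screen: cells plated at 1500/well and incubated overnight at 37 °C, then exposed to library compounds for 90 min at 37 °C. Detection reagent was added for 30–60 min at room temperature, and luminescence was read.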
a7 integrin act – integrin-mediated muscular dystrophy alleviation activation; hit rate 0.064% among 350,000; alpha7betagal myoblasts, beta-gal FDG fluorescence, 48 h; Potency, µM (highest dose often 38.3 µM), inactives show top-dose activation, actives largely listed as activators; active = well fitted activation curve with a large enough effect; inconclusive = small, poorly fitted or top-dose-only effect; inactive = no such curve, though single readings can be large or run the other way;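 note: potency is the fitted concentration of half-maximal effect; 100% = response of the positive control SU9516; nearly all actives have a fitted effect of over 60% in size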
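Alpha7betagal+/- myoblasts (passage 13) were plated 16-24 hr, then exposed to compounds (1:260 dilution of DMSO stock) for 48 hours at 37C. After MPER lysis, β-galactosidase reporter activity was read as FDG fluorescence (ex 480/em 540) after 30 minutes.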
D3 antag – D3 dopamine receptor (human) antagonism | D3R cells, DiscoveRx beta-arrestin luminescence, antagonist mode; hits give low values | P35462 | hit rate 2.5% among 360,000 | max response, negative = inhibition, %; in the data active = max response below about -50%; inconclusive = no clear call, values can overlap the other calls; note: % is set by controls: 0 for no effect and ±100 for the full control effect
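Cells plated overnight at 1500 cells/well, then exposed to library compounds with dopamine controls for 90 minutes at 37 degrees C. DiscoveRx reagent added for 30–60 minutes at room temperature; luminescence read, quantitative HTS format.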
Starred values were filed as active, the others as inactive; ? = inconclusive; . = no result shown; [ ] = dose if it differs, or a comment.

SMILES	DRD3 agonist	a7 integrin act	D3 antag
COc1ccc(S(=O)(=O)N(CC(=O)O)c2ccccc2)cc1	-8.4	19.5%	-4.5
COc1cc(/C=N/NC(=O)CSc2ccccn2)ccc1O	-10.7	7.5%	8.2
NC(=S)NN=C1CCCCCCCCCC1	-3.1	18.6%	-10.9
O=S(=O)(c1ccc(Cl)cc1)N(CCCN1CCOCC1)Cc1cccs1	-7.5	0.0%	-80.4*
COCCOC(=O)c1c(C)nc(SCC(=O)Nc2cccc3ccccc23)c(C#N)c1-c1ccco1	-2.1	-29.7%	-65.3*
CN1CCN(CCCN2c3ccccc3Sc3ccc(S(=O)(=O)N(C)C)cc32)CC1	-23.2	.	-53.0*
Cc1ccc2c(c1)/C(=C/c1ccccc1)C(=O)N2	-1.5	-6.0%	-22.9
NC(=O)c1ncn([C@@H]2O[C@H](CNCc3ccc(-c4cc(C(F)(F)F)ccc4Cl)o3)[C@@H](O)[C@H]2O)n1	-70.5	5.5%	-51.9*
CC1(C)CC(=O)C2=C(C1)NC1=C(C(=O)c3ccccc31)C2c1ccc(Cl)cc1 (stereo unspecified)	-6.1	-30.7%	-27.4
CCCc1nnc(SCC(=O)N2CCCC(C)C2)n1CCCOC (stereo unspecified)	1.1	-15.8%	12.1
Cc1cc(Cl)cc(Br)c1OCCCCn1cncn1	2.7	-16.7%	-4.0
Cc1ccc(C(=O)NCCSC(C)(C)C)cc1[N+](=O)[O-]	-0.9	18.9%	12.2
CCn1c(SCC(=O)NCc2cccs2)nnc1-c1ccco1	2.5	-15.8%	30.3
CC(C)CC(C(=O)N1CCc2ccccc2C1)N1C(=O)c2ccccc2C1=O (stereo unspecified)	-6.8	-12.4%	-8.0
COc1ccccc1NC(=O)CS(=O)(=O)c1cn(CC(=O)N2CCCC2)c2ccccc12	0.5	10.8%	-1.5
CCCCCCCCCCCCCCCC(=O)OCCC1CCN(CCCN2c3ccccc3Sc3ccc(S(=O)(=O)N(C)C)cc32)CC1	-22.8	.	.
CC(C)(c1ccc(O)c([N+](=O)[O-])c1)c1ccc(O)c([N+](=O)[O-])c1	-14.0	23.9%	-23.8
C/C(=N\NC(=O)c1nn(C)c(C)c1Br)c1ccc(NC(=O)c2ccc(C)s2)cc1	-3.3	-32.4%	2.3
COc1ccc(CSCC(=O)N/N=C/c2ccc(OCC(=O)N3CCCCC3)cc2)cc1	7.7	-8.7%	-56.1*
COC(=O)c1ccccc1NC(=O)c1cc[n+]([O-])cc1	4.9	3.98µM*	6.6
CC(C)(C)c1ccc(C(=O)NC2CCN(Cc3ccccc3)CC2)cc1	-8.4	-56.3%	-118.3*
Clc1cccc(-c2ccc(C=Nc3ccc(N4CCOCC4)cc3)o2)c1Cl	11.1	-36.2%	21.8
COc1cccc(CN(C)S(=O)(=O)c2cccs2)c1	1.8	-13.5%	-20.5
Cc1ccc(CNC(=O)C2CCC(=O)N2CCc2ccccc2)cc1 (stereo unspecified)	17.5	-12.2%	-57.0*
CCCCC(=O)NC(c1ccc(N(C)C)cc1)c1ccc2cccnc2c1O (stereo unspecified)	16.6	-19.0%	-12.2
SMILES	DRD3 agonist	a7 integrin act	D3 antag
CCCN(CCC)C(=O)Cn1c(=O)n(CCCCCC(=O)NCc2ccccc2Cl)c(=O)c2sccc21	-10.0	.	.
CC(C)(C)N/C=C(\C#N)S(=O)(=O)c1ccc(Br)cc1	-18.4	11.2µM*	8.3
CCN1C(=O)[C@H]2[C@H]3CN=C(SCc4ccc(C)cc4)N3[C@@](Cc3ccccc3)(C(=O)OC)[C@H]2C1=O	-54.8	0.1%	-56.9*
COc1ccc(N(C)S(=O)(=O)c2cccc(C(=O)NCC(c3ccco3)N3CCCC3)c2)cc1 (stereo unspecified)	-26.9	-19.5%	-57.2*
CCOC(=O)N1C(=O)[C@@](c2ccc(Cl)cc2)(C(C)C)N1C(=O)OCC	-25.4	-21.6%	-50.7*
Cc1nc2scc(C)n2c(=O)c1S(=O)(=O)Nc1ccc(N2CCN(S(C)(=O)=O)CC2)cc1	0.9	-33.7%	23.6
CC1(C)CC(=O)C(C2c3ccccc3Oc3ccccc32)C(=O)C1	-6.6	25.6%	-8.5
Cn1nccc1/C=C(/C#N)S(=O)(=O)c1ccccc1	1.2	-23.8%	-55.6*
O=C(COC(=O)c1n[nH]c(=O)c2ccccc12)NCc1ccccc1	0.6	12.0%	25.0
CCN(CC)CCCNC(=O)c1ccc2c3n(nc2c1)-c1ccc(Cl)cc1CO3	-65.7	-34.3%	-116.4*
COc1ccc(Nc2cc(C(=O)NCCCN3CCN(c4ccc(OC)cc4)CC3)c3ccccc3n2)cc1	15.4	.	.
COc1ccccc1CN1CCN(C(CC(C)C)c2nnnn2Cc2cccs2)CC1 (stereo unspecified)	-15.8	-37.5%	-62.8*
CC1=C(C(=O)Nc2ccccc2)C(c2cc(Br)ccc2F)n2ncc(C(=O)Nc3ccccc3)c2N1 (stereo unspecified)	-6.0	.	.
Cc1ccccc1N(CC(=O)N/N=C/c1cc(C)n(-c2ccccc2C)c1C)S(C)(=O)=O	-2.4	-28.8%	-15.6
COc1ccc(/C=N/NC(=O)CCNc2n[nH]c(=O)[nH]c2=O)c(OC)c1	3.9	-17.6%	10.8
O=C(CNC(=O)OCc1ccccc1)NC1CCCCCC1	-0.1	-4.1%	-16.5
CC1(C)Cc2c(sc(NC(=O)c3ccc(C(=O)c4ccccc4)cc3)c2C#N)C(C)(C)N1	-18.5	18.0%	-57.1*
Oc1c(Br)cc(Br)cc1C=Nc1ccc2c(c1)OCCO2	-12.0	-9.9%	-63.5*
COc1ccc(CC(=O)N/N=C(\C)c2cccnc2)cc1	0.3	-7.7%	-3.8
CC1=Nc2cc(Cl)ccc2Oc2ccccc21	-4.0	7.6%	3.0
O=[N+]([O-])c1cc2cccnc2c2ncccc12	-6.6	-18.4%	-12.3
CC(=O)Nc1ccc(S(=O)(=O)N2CCCC2C(=O)Nc2ccc3c(c2)OCCO3)cc1 (stereo unspecified)	1.7	-17.1%	1.8
O=C(c1ccc2c(=O)n(Cc3ccco3)c(=S)[nH]c2c1)N1CCN(c2ccccc2)CC1	-0.8	-7.7%	-50.2*
O=C(NCCN1CCN(c2ccccc2F)CC1)c1ccc2nc3ccccc3c(=O)n2c1	3.5	-23.2%	-58.4*
C=CCc1ccc(OCC(O)CN2CCN(c3ccccc3)CC2)c(OC)c1 (stereo unspecified)	37.6*	-43.5%	?
SMILES	DRD3 agonist	a7 integrin act	D3 antag
O=C(c1ccco1)N1CCN(C2CCCC2)CC1	-3.8	8.4%	-74.2*
Cc1cc(CN(C)C(=O)CC2C(=O)NCCN2Cc2c(F)cccc2Cl)n[nH]1 (stereo unspecified)	-5.0	8.3%	-16.9
COc1cccc2c(=O)n(CC(=O)NCCc3ccccc3)ccc12	-11.8	29.1%	16.4
CCOC(=O)c1c(C)[nH]c(C)c1S(=O)(=O)N(C)CC(=O)N1CCN(c2ccc(Cl)cc2)CC1	12.6	.	.
OC(CNC1CCCC1)COc1ccc(-c2ccccc2)cc1 (stereo unspecified)	-28.1	-57.2%	-24.5
CCOc1ccc(CCNC(=O)CN2C(=O)C(CC)Oc3ccccc32)cc1OCC (stereo unspecified)	2.3	.	.
OC(COc1ccccc1Cl)CN1CCN(CC(O)COc2ccccc2Cl)CC1 (stereo unspecified)	-0.7	-51.3%	?
COc1cc(-c2cc3nc(NCCOc4ccccc4)ccn3n2)cc(OC)c1OC	5.4	.	20.0
Cc1ccc2nc(SCC(=O)NC3CCCc4ccccc43)[nH]c2c1 (stereo unspecified)	-5.0	38.0%	-0.9
C=CCc1cc(Cl)ccc1OCCOCCNC(C)CC (stereo unspecified)	-16.4	-52.2%	?
Cc1c(NC(=O)CC(O)(C(F)(F)F)C(F)(F)F)c(=O)n(-c2ccccc2)n1C	2.5	-16.1%	-12.7
O=C(O)c1cnc(-c2ccccc2)nc1-c1ccccc1	4.0	6.3%	2.7
COc1ccc(CCNC(=O)CCN2C(=O)COc3ccccc32)cc1OC	0.1	-14.7%	4.5
Cc1ccc(-c2cc3nn(-c4ccccc4)c(N)c3c(=O)o2)cc1	-1.3	11.3%[7.66 µM]	31.2
